PubChem BioAssay (NCATS)
Values joined by “and” are separate entries in the source; they are usually repeats but may differ in a detail not shown here. Equal values may be shown once. Results filed as inconclusive are left out. Active and inactive are the calls of the source. Calls come from the whole dose curve; as a rule, active = well fitted cell-killing curve with a large enough effect; inconclusive = small, poorly fitted or top-dose-only effect; inactive = flat fitted curve, though single readings scatter.

Experiment: Cellular viability qHTS for adrenocortical cancer (ACC) cell line SW-13 (AID 1963989); note: nearly all actives have a fitted effect of over 65% in size;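 for activity (max response): cells grown in serum-free medium with ITS supplement; % is set by controls: 0 for no effect and ±100 for the full control effect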
Conditions: SW-13 ACC cells viability, CellTiter-Glo, 48 h; activity (max response): hits give low values
In short: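 Compound titrations (up to 46 uM final, in DMSO) were applied to SW-13 cells for 48 h at 37C/5% CO2. Reading used CellTiter-Glo after 20 min at room temperature; fitted curves yielded IC50 and efficacy.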
Potency is the fitted concentration of half-maximal effect.

SMILES	activity (max response)	Potency
COc1cc(-c2cn(C)c(=O)c3cnccc23)cc(OC)c1CN(C)C	-6.63% (inactive)	–
CN1C(CSCC(F)(F)F)Nc2cc(Cl)c(S(N)(=O)=O)cc2S1(=O)=O (stereo not given)	-6.86% (inactive)	–
CN1CCN(c2ccc(-c3cccc(CN4CCOCC4)c3)cc2NC(=O)c2c[nH]c(=O)cc2C(F)(F)F)CC1	-3.17% (inactive)	–
COC(=O)N(C)c1c(N)nc(-c2nn(Cc3ccccc3F)c3ncccc23)nc1N	-4.16% (inactive)	–
C=C1CCC[C@]2(C)C=C3OC(=O)C(C)=C3C[C@@H]12	-6.22% (inactive)	–
COCCNCc1ccc(-c2cc3nccc(Oc4ccc(NC(=S)NC(=O)Cc5ccc(F)cc5)cc4F)c3s2)nc1	–	28.2 µM (active)
CCCCCN(CCCOC)C(=O)C(CCC(=O)O)NC(=O)c1ccc(Cl)c(Cl)c1 (stereo not given)	5.62% (inactive)	–
CC1(C)[C@@H](O)CC[C@]2(C)[C@H]3C(=O)C=C4[C@@H]5C[C@@](C)(C(=O)O)CC[C@]5(C)CC[C@@]4(C)[C@]3(C)CC[C@@H]12	3.49% (inactive)	–
COc1ccccc1N1CCN(CCCCNC(=O)c2ccc(-c3ccc(C(C)=O)cc3)cc2)CC1	-20.9% (inactive)	–
CCO[C@@H]1OC(=O)C[C@@H]1NC(=O)[C@@H]1CCCN1C(=O)[C@@H](NC(=O)c1ccc(N)c(Cl)c1)C(C)(C)C	-11.3% (inactive)	–
[2H]c1nc(C)nc([2H])c1-c1cc(NC[C@@H](C)c2cccc3c(C(=O)NC)ccnc23)ncn1	14.2% (inactive)	–
Cc1ccsc1C(=CCCN1CCC[C@@H](C(=O)O)C1)c1sccc1C	0.503% (inactive) and 7.63% (inactive)	–
C[C@]12C=CC(=O)C=C1[C@@H](F)C[C@@H]1[C@@H]2[C@@H](O)C[C@@]2(C)[C@H]1CC[C@]2(O)C(=O)CO	7.4% (inactive)	–
NCC1CCC(C(=O)Oc2ccc(CCC(=O)O)cc2)CC1 (stereo not given)	3.63% (inactive)	–
Cc1ncc(CO)c(CO)c1O	1.35% (inactive)	–
Cc1ncc(CO)c(CN)c1O	7.61% (inactive)	–

Experiment: Cellular viability qHTS for adrenocortical cancer (ACC) cell line NCI-H295R (AID 1963990); note: nearly all actives have a fitted effect of over 60% in size;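 for activity change, negative = viability loss: 0% = DMSO only wells and -100% = full killing with cytotoxic reference compound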
Conditions: CellTiter-Glo ATP luminescence, 48 h; series mostly up to 46.1 µM; activity change, negative = viability loss: at the top concentration
In short: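 Readout: CellTiter-Glo luminescence, 20 min RT. Exposure: 48 h, 37C/5% CO2. Cells: NCI-H295R, ITS-DMEM serum-free. Range: up to 46 uM. Analysis: 4PL fit, IC50 plus efficacy.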

SMILES	Potency	activity change, negative = viability loss
C=C1/C(=C\C=C2/CCC[C@]3(C)[C@@H]([C@H](C)CCCC(C)(C)O)CC[C@@H]23)C[C@@H](O)C[C@@H]1O	25.1 µM (active)	–
COc1cc(-c2cn(C)c(=O)c3cnccc23)cc(OC)c1CN(C)C	–	-4.67% (inactive)
CN1C(CSCC(F)(F)F)Nc2cc(Cl)c(S(N)(=O)=O)cc2S1(=O)=O (stereo not given)	–	11.9% (inactive)
CN1CCN(c2ccc(-c3cccc(CN4CCOCC4)c3)cc2NC(=O)c2c[nH]c(=O)cc2C(F)(F)F)CC1	–	0.341% [at 20 µM] (inactive)
O=C(Nc1ccc(Oc2ccc(Cl)cc2)c(Cl)c1)c1cc(I)cc(I)c1O	20.6 µM (active)	–
CC(C)(C)NCC(O)c1cc(O)cc(O)c1 (stereo not given)	25.9 µM (active)	–
COc1ccc(C(=O)C2CCN(CC(=O)N(Cc3nc4c(c(=O)[nH]3)COCC4)CC3CC3)CC2)cc1	–	-12.2% (inactive)
Cc1ccc(/C=N/n2c(-c3ccccc3)csc2=S)cc1	–	-17.2% (inactive)
CCCOC(=O)c1ccc(N)cc1	–	12.4% (inactive)
CN[C@@H]1[C@@H](O)[C@@H](O[C@@H]2[C@H](O)[C@H](O[C@H]3OC(CN)=CC[C@H]3N)[C@@H](N)C[C@H]2N)OCC1(C)O (stereo not given in full)	–	-6.48% (inactive)
CCCCCCCCCCOCC(O)CN (stereo not given)	18.4 µM (active)	–
COC(=O)N(C)c1c(N)nc(-c2nn(Cc3ccccc3F)c3ncccc23)nc1N	–	-6.01% (inactive)
C=C1CCC[C@]2(C)C=C3OC(=O)C(C)=C3C[C@@H]12	–	-6.07% (inactive)
COCCNCc1ccc(-c2cc3nccc(Oc4ccc(NC(=S)NC(=O)Cc5ccc(F)cc5)cc4F)c3s2)nc1	12.6 µM (active)	–
CCCCNc1ccc(C(=O)OCCOCCOCCOCCOCCOCCOCCOCCOCCOC)cc1	–	-6.32% (inactive)
CCCCCN(CCCOC)C(=O)C(CCC(=O)O)NC(=O)c1ccc(Cl)c(Cl)c1 (stereo not given)	–	-15.3% (inactive)
CC1(C)[C@@H](O)CC[C@]2(C)[C@H]3C(=O)C=C4[C@@H]5C[C@@](C)(C(=O)O)CC[C@]5(C)CC[C@@]4(C)[C@]3(C)CC[C@@H]12	–	1.21% (inactive)

SMILES	Potency	activity change, negative = viability loss
COc1ccccc1N1CCN(CCCCNC(=O)c2ccc(-c3ccc(C(C)=O)cc3)cc2)CC1	–	-3.33% (inactive)
COc1ccc(NS(=O)(=O)c2ccc(N)cc2)nn1	–	-0.121% (inactive)
CCO[C@@H]1OC(=O)C[C@@H]1NC(=O)[C@@H]1CCCN1C(=O)[C@@H](NC(=O)c1ccc(N)c(Cl)c1)C(C)(C)C	–	8.82% (inactive)
CC(=O)N1CCN(c2ccc(O)cc2)CC1	–	-11.4% (inactive)
COC1(c2sc3c(N4CCOCC4)nc(-c4cnc(N)nc4)nc3c2C)COC1	0.501 µM (active)	–
C#Cc1ccc(-c2ccccc2F)cc1	–	6.75% (inactive)
Cc1c(-c2ccc(-c3ccccc3F)cc2)nc2ccc(F)cc2c1C(=O)O	–	-18.7% (inactive)
C=C1C[C@H]2[C@@H]3C=C(C)C4=CC(=O)CC[C@]4(C)[C@H]3CC[C@]2(C)[C@@]1(OC(C)=O)C(C)=O	–	-11.1% (inactive)
[2H]c1nc(C)nc([2H])c1-c1cc(NC[C@@H](C)c2cccc3c(C(=O)NC)ccnc23)ncn1	–	-21.5% (inactive)
Cc1ccsc1C(=CCCN1CCC[C@@H](C(=O)O)C1)c1sccc1C	inactive	–
C[C@]12C=CC(=O)C=C1[C@@H](F)C[C@@H]1[C@@H]2[C@@H](O)C[C@@]2(C)[C@H]1CC[C@]2(O)C(=O)CO	–	-0.767% (inactive)
Cn1nccc1Nc1nccc(-c2cc3c(s2)C(C)(C)N(CCN2CCOCC2)C3=O)n1	–	8.05% (inactive)
O=C(O)c1ccc(-n2nc(-c3ccccc3O)nc2-c2ccccc2O)cc1	31.6 µM (active)	–
O=C(CCCN1CC=C(n2c(=O)[nH]c3ccccc32)CC1)c1ccc(F)cc1	–	2.25% (inactive)
NCC1CCC(C(=O)Oc2ccc(CCC(=O)O)cc2)CC1 (stereo not given)	–	10.7% (inactive)
Cc1ncc(CO)c(CO)c1O	–	-9.5% (inactive)
Cc1ncc(CO)c(CN)c1O	–	-15.9% (inactive)
